Bioassay records from PubChem.
SKN-1 inh: inhibitors of C. elegans SKN-1; 360,000 tested, 0.49% active; inhibition, % at 21.8 µM; C. elegans VP596 Pgst-4::GFP/RFP ratio, acrylamide-induced, 24 h;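 active = interference check ratio from 0.5 to 1.5 plus GFP to RFP signal ratio inhibition reaching or exceeding a fixed threshold, cut at about 30% in these data, passing the limit was not always enough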
PGE2 EP2 inh: inhibitors of human EP2 prostaglandin E2 receptor | AID 1422 | C6 glioma cells expressing human EP2, cAMP TR-FRET; cells stimulated with saturating PGE2 | P43116 | 260,000 tested, 0.52% active | inhibition, % at 25 µM;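 active = percent inhibition above 40 after rounding to a whole number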;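 also: rat C6 glioma host cells with rolipram phosphodiesterase inhibitor present; the protocol text gives 20 µM as final concentration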
RAM inhibit: inhibitors of the yeast RAM network; S. cerevisiae dse1pr::URA3 reporter, 5-FOA growth OD615, 2 d; analog-sensitive cbk1-as2 kinase mutant strain; inhibition, % at 50 µM; 190,000 tested, 1.8% active;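 active = inhibition above a set limit, 3 SD over mean compound inhibition, cut at about 8.4% in these data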;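 also: 0% = DMSO-only wells with no growth and 100% = 10 µM 1-NA-PP1 full growth; inhibition rescues growth on 5-FOA so higher OD means more RAM inhibition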
Rev-erbA mod: Rev-erb alpha (human) modulation; activity, % at 10 µM; 370,000 tested, 0.79% active; Rev-erbα–FITC-DNA binding, fluorescence polarization, 90 min; AID 1259318;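 active = activity above about 14%, limit read from the data; passing the limit was not always enough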;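 also: 0% = DMSO wells with 35 nM protein and 100% = DMSO wells with 750 nM protein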
Target sequence (P20393 whole entry, looked up): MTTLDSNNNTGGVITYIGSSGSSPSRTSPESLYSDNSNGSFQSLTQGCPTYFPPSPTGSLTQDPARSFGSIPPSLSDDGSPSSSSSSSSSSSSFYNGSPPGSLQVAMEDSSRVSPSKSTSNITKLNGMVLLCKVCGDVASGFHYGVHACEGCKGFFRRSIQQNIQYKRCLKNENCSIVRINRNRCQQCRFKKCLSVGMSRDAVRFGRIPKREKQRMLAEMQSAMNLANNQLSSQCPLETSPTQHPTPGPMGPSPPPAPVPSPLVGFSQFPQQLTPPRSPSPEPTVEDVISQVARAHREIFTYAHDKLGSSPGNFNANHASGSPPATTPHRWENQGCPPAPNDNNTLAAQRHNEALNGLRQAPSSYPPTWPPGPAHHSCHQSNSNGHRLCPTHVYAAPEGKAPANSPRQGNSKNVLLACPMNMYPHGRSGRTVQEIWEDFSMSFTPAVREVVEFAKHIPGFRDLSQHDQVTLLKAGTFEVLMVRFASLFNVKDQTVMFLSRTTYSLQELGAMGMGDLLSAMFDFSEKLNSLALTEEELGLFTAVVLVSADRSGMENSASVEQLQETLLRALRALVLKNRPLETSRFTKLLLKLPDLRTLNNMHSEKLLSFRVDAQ
EP2 mod: modulates human prostaglandin E2 receptor EP2 signaling; P43116; EP2-expressing cells, cAMP HTRF FRET, PGE2 co-stimulation; induction, % at 25 µM; 260,000 tested, 0.83% active;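 active = compounds whose cAMP rise, as percent of the full-agonist control response, exceeds 60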;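 also: rat C6 glioma line stably carrying human EP2 under a CMV promoter; the protocol text gives 20 µM as final concentration; 100% = response of wells given 1 µM PGE2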
PG9 Ab binder: binds the HIV-1 gp120 antibody PG9; TR-FRET gp120-PG9 antibody binding; inhibition, % at 6.7 µM; AID 624416; 360,000 tested, 0.43% active; in the data active = inhibition above about 8.5%
The depositor's hits bear a star; x = no result given. Sampled rows, rich in hits. Any-hit rate of the full collection: about 2.9%.

SMILES | SKN-1 inh | PGE2 EP2 inh | RAM inhibit | Rev-erbA mod | EP2 mod | PG9 Ab binder
CCn1cnc2c1c(=O)[nH]c(=O)n2Cc1ccccc1 | 10 | x | x | x | x | x
O=[N+]([O-])c1ccc(Sc2cccc[n+]2[O-])c2nonc12 | 35 | 116* | x | 3 | -48 | -2
Cc1ccc(OCc2ccc(C(=O)Nc3nccs3)o2)cc1C | 56* | 12 | 3 | 1 | -10 | 0
COc1ccc(CNC(=O)C(c2ccco2)N(Cc2cccs2)C(=O)Cc2cccs2)cc1 (configuration not stated) | 2 | 14 | 5 | 0 | 15 | 0
CC(C)c1ccc(/C=C/C(=O)NCCCc2ccccc2)cc1 | 9 | 0 | 8.6* | -1 | -69 | -4
O=C(CSc1nc(O)cc(=O)[nH]1)Nc1ccc2c(c1)CCC2 | 46* | 6 | 1 | -6 | 12 | 3
Cc1c(Cl)ccc2c1NC(=O)[C@]21N[C@@H](Cc2ccccc2)[C@H]2C(=O)N(c3ccc(F)cc3)C(=O)[C@H]21 | 5 | 11 | 8.5* | -1 | -22 | 0
CCNC(=O)C1(C)CCCN1C(=O)c1ccc(C#N)cc1 (configuration not stated) | 63* | x | x | -4 | x | 0
N#C/C(=C(/O)c1cccc(F)c1)c1nc2ccccc2s1 | -12 | 6 | x | 1 | -12 | 0
CCOC(=O)c1c(-c2ccccc2)csc1/N=C/C1C(=O)CCCC1=O | -1 | 10 | 0 | 2 | 24 | -1
CN(C)c1nc(SCc2ccccc2Cl)nc2c1CCCC2 | 31* | 14 | -1 | x | 34 | x
COc1cc2cc(C)c(SCC(=O)N3c4ccccc4CC3C)nc2cc1OC (configuration not stated) | x | 4 | x | x | 50 | x
Cc1ccc2cc3c(N)c(C(=O)Nc4c[nH]c(=O)[nH]c4=O)sc3nc2c1 | x | 6 | x | x | 11 | x
CCOC(=O)Cn1nc(CC)n2c(cc3oc(C)cc32)c1=O | x | 6 | x | x | -40 | x
CCCn1c(SCC(=O)Nc2c(CC)cccc2CC)nnc1-c1ccccn1 | x | 8 | x | x | 31 | x
Cc1cc(C(=O)NCC(=O)OCC(=O)NCC2CCCO2)ccc1[N+](=O)[O-] (configuration not stated) | 0 | x | x | 5 | x | 1
O=C1/C(=C/c2ccco2)CCc2ccccc21 | 65* | 8 | 0 | 2 | -36 | -3
O=C(N/N=C/c1ccc(Cl)cc1)Nc1ccccc1 | 41* | 9 | 2 | 0 | 19 | 0
CC(/C=N/N1CCN(Cc2ccccc2)CC1)=C\c1ccccc1 | 62* | 9 | -1 | 2 | -36 | -2
CCCCCCCCn1cnc2c(N)c(C)c(C)cc21 | 0 | 3 | -1 | 1 | 62* | 2
Cc1cnc(NC(=O)CC(C)c2ccccc2)s1 (configuration not stated) | 35* | x | x | 0 | x | -2
Cc1ccc2nc(SCC(=O)N3CCC(C)CC3)c(C#N)cc2c1 | x | 10 | x | x | -15 | x
O=C(CCc1c[nH]c2ccccc12)NCc1cccc(Cl)c1 | 1 | x | x | -1 | x | 0
COc1ccc(OCCNc2cc(N3CCCCC3)ccc2[N+](=O)[O-])cc1 | 17 | x | 11* | 10 | -6 | 0
CCCCC[C@@H](O)[C@@H]1C(=O)O[C@@H](C)[C@@H](O)C=C/C=C\C=CC=C/C=C(/C)[C@H](O)C[C@H](O)C[C@H](O)C[C@H](O)C[C@H](O)C[C@H](O)C[C@@H]1O | x | 50* | x | x | 23 | x
SMILES | SKN-1 inh | PGE2 EP2 inh | RAM inhibit | Rev-erbA mod | EP2 mod | PG9 Ab binder
O=C(O)C1CC=CCC1C(=O)NCCc1ccncc1 (configuration not stated) | x | 11 | x | x | 20 | x
CC1(C)Cc2c(C#N)c(N3CCOCC3)nc(Cc3ccccc3)c2CO1 | 0 | 4 | 11* | 2 | 57 | 0
NC(=O)NC(=O)COC(=O)c1ccc(Cl)c(S(=O)(=O)N(Cc2ccccc2)c2ccc(Cl)cc2)c1 | 5 | 9 | 10* | -1 | 39 | 0
CC(=O)c1csc(NC(=O)Cn2ccc3ccc(F)cc32)n1 | x | 13 | x | x | -23 | x
Cc1cc(C)cc(N(C(=O)CNS(=O)(=O)c2ccccc2)C(C(=O)NCc2ccccc2)c2ccc(C)o2)c1 (configuration not stated) | 3 | 4 | 4 | 6 | 26 | -2
CC(=O)c1c(C)nn(-c2ccccc2)c1Cl | x | 8 | x | x | 17 | x
O=C1c2ccccc2N[C@H](c2cc(Cl)cc(Cl)c2O)N1CCc1ccccn1 | x | 55* | x | x | 8 | x
Cc1cc(C)cc(-n2nnnc2SCC(=O)Nc2nc3ccccc3s2)c1 | x | 4 | x | x | -3 | x
COc1cc(C(=O)N2CCC(C(=O)c3nc4ccccc4s3)CC2)cc(OC)c1OC | x | x | x | x | -49 | x
CC(=O)Nc1ccc(CNc2nc(NC(C)C)nc3cc(-c4ccccc4)sc23)cc1 | 3 | x | x | -1 | x | -1
CCn1cc(C(=O)N2CCc3c(nc(N4CCCCC4)[nH]c3=O)C2)cn1 | x | x | x | x | 19 | x
Fc1ccc(C2=Nn3c(nnc3-c3ccco3)SC2)cc1 | -6 | 5 | x | 11 | 9 | 0
C/C(=N\Nc1ccc([N+](=O)[O-])cc1[N+](=O)[O-])C(C)C(C)C (configuration not stated) | 17 | 4 | 9.6* | 11 | 14 | 0
O=C(Cn1c2ccc(F)cc2c2nc3n(c(=O)c21)CCS3)NC1CCCC1 | -8 | x | x | 5 | x | 2
CCOc1ccc(Nc2ccc([N+](=O)[O-])c3nonc23)cc1 | 37* | x | x | 6 | x | -14
COc1cc(C(=O)Nc2cccc(-c3nc4ncccc4o3)c2C)cc(OC)c1OC | -6 | 18 | 2 | 3 | -55 | 2
COc1ccc(NC(=O)CSc2ncnc3c2cnn3-c2ccccc2)cc1 | x | 23 | x | x | 4 | x
O=C(Nc1ccccc1N1CCCCC1)c1ncoc1-c1cccs1 | x | x | x | x | 66* | x
CCn1c(SCC(=O)Nc2ccc(NC(=O)c3cccs3)cc2)nnc1-c1cccnc1 | 35* | 17 | 6 | 2 | 13 | 1
COc1cc(CN2C[C@@H]3CCCN3C[C@H]2Cc2ccccc2)cc(OC)c1OC | x | 7 | x | x | 0 | x
CC1CCN(S(=O)(=O)c2ccc(NC(=O)Cc3cccs3)cc2)CC1 | 11 | 6 | 9.1* | -7 | 6 | 0
CS(=O)(=O)N1CCN(c2nc3c(c(=O)[nH]2)CCCC3)CC1 | x | x | x | x | -3 | x
Cc1cc(-c2cc(N)c(=O)n(CC(=O)NCCc3ccccc3)n2)c(C)o1 | x | 1 | x | x | -48 | x
COc1ccc(OCCN(C)C(=O)c2cccc(S(=O)(=O)N(C)c3ccccc3)c2)cc1 | 37* | x | x | 6 | x | -2
O=C(OCC#CCSc1nnc(-c2ccc(Br)cc2)o1)c1ccco1 | 13 | 9 | 10* | 4 | 16 | 1
O=[N+]([O-])c1cnc(N2CCOCC2)nc1N1CCOCC1 | x | 17 | x | x | 3 | x
C=CCOc1ccc(C2NC(=O)NC(C)=C2C(=O)OC(C)C)cc1OC (configuration not stated) | x | 14 | x | x | -28 | x
